Calls of active or inactive are those of the source.

A short description of assay [1]: E. coli DRC41 culture turbidity changes, primary screen, E. coli filamentation inducer project, strain DRC41, OD650, 48 h (AID 1152).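 Also: E. coli MC1000 strain DRC41 lacking acrAB efflux pump and sulA.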 As to conditions: E. coli DRC41 (acrAB sulA), higher = more signal, called active from +8 up or from −8 down.
The nature of assay [2]: small-molecule binders of probe aLefty1, primary screen, biochemical, small-molecule microarray, 635/667 nm fluorescence (AID 1153).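 Also: score merges spot fluorescence with signal-to-noise ratio from the scanned slide images.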 As to conditions: higher = more signal.
Assay [3] can be described thus: PSAC antagonists in infected red cells, primary screen, cell-based, P. falciparum Indochina, OD700, 1 h (AID 1154). As to conditions: P. falciparum Indochina infected RBC osmotic lysis, higher = more signal, called active from +8 up or from −8 down.
The nature of assay [4]: PSAC antagonists in infected red cells, primary screen, cell-based, P. falciparum Indochina, OD700, 2 h (AID 1155).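 Also: lysis reports solute entry through the parasite surface anion channel PSAC; channel blockers reduce lysis of infected cells.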 As to conditions: P. falciparum Indochina infected erythrocytes, osmotic lysis OD700; higher = more signal, called active from +8 up or from −8 down.
Assay [5] is described as follows: osmotic lysis modulators in infected erythrocytes, primary screen, PSAC antagonist project, cell-based, P. falciparum Indochina, OD700, 3 h (AID 1156). As to conditions: higher = more signal, called active from +8 up or from −8 down.
The nature of assay [6]: PSAC antagonists in infected red cells, primary screen, cell-based, P. falciparum Indochina, OD700, 18 h (AID 1157). The following applies: P. falciparum Indochina infected erythrocytes, osmotic lysis OD700, 18 h; higher = more signal, called active from +8 up or from −8 down.
The nature of assay [7]: modulators of S6 phosphorylation in cells, primary screen, cell-based, A549, cytoblot, luminescence, serum-stimulated (AID 1158).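 Also: serum-stimulated A549 lung adenocarcinoma cells; signal is phosphorylated S6 detected by cytoblot immunostaining with HRP secondary.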 The following applies: A549 phospho-S6 cytoblot, 5 h, higher = more signal.
The target in assay [8] is NADPH oxidase 2 (Homo sapiens) (UniProt P04839). Nature of the assay: NOX2-dependent H2O2 signal modulators, primary screen, NOX inhibitor project, cell-based, HEK293-NOX2, PMA-stimulated, Amplex Red fluorescence (AID 1159). Also: test concentration not given here. The following applies: 45 min, higher = more signal, called active from +8 up or from −8 down.
Sequence of NADPH oxidase 2 (Homo sapiens) (P04839 whole entry, looked up): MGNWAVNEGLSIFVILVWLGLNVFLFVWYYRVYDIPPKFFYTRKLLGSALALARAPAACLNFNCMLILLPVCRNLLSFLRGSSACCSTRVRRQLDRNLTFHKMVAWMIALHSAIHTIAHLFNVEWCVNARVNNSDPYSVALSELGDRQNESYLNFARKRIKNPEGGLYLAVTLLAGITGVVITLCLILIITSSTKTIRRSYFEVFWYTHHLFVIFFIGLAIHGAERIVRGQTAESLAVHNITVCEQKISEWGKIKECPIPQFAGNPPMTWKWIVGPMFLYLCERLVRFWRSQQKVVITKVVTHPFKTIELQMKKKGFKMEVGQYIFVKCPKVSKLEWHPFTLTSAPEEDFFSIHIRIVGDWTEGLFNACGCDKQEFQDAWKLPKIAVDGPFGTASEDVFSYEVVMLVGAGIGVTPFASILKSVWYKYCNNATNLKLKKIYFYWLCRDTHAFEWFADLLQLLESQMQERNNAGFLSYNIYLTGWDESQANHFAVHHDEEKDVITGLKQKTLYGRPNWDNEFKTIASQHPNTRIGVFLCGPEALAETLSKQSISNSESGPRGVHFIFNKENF
The target in assay [9] is NADPH oxidase 4 (Homo sapiens) (UniProt Q9NPH5). In words: NOX4-dependent H2O2 signal modulators, primary screen, NOX inhibitor project, cell-based, HEK293-NOX4, tetracycline-induced, Amplex Red fluorescence (AID 1160). As to conditions: 45 min, higher = more signal, called active from +8 up or from −8 down.
Sequence of NADPH oxidase 4 (Homo sapiens) (Q9NPH5 whole entry, looked up): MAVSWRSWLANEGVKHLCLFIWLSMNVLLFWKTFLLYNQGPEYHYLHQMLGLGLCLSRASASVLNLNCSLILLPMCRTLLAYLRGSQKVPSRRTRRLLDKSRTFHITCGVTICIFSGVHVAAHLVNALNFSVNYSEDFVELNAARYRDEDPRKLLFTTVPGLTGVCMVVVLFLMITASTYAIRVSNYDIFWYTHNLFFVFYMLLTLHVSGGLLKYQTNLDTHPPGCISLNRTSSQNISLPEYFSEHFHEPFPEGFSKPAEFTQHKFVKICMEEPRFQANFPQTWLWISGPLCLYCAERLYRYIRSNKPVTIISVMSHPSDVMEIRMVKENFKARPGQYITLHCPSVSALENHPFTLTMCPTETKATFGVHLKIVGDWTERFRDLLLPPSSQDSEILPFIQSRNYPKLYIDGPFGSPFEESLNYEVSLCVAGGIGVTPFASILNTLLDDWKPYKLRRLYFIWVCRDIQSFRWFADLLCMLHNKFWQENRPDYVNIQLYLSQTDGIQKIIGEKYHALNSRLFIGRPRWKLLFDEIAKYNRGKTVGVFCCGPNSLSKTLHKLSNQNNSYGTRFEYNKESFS
Assay [10] addresses NADPH oxidase 5 (Homo sapiens) (UniProt Q96PH1). Nature of the assay: NOX5-dependent H2O2 signal modulators, primary screen, NOX inhibitor project, cell-based, HEK293-NOX5, Amplex Red fluorescence (AID 1161). The following applies: HEK293-NOX5, ionomycin, 45 min, higher = more signal.

Sequence of NADPH oxidase 5 (Homo sapiens) (Q96PH1 whole entry, looked up): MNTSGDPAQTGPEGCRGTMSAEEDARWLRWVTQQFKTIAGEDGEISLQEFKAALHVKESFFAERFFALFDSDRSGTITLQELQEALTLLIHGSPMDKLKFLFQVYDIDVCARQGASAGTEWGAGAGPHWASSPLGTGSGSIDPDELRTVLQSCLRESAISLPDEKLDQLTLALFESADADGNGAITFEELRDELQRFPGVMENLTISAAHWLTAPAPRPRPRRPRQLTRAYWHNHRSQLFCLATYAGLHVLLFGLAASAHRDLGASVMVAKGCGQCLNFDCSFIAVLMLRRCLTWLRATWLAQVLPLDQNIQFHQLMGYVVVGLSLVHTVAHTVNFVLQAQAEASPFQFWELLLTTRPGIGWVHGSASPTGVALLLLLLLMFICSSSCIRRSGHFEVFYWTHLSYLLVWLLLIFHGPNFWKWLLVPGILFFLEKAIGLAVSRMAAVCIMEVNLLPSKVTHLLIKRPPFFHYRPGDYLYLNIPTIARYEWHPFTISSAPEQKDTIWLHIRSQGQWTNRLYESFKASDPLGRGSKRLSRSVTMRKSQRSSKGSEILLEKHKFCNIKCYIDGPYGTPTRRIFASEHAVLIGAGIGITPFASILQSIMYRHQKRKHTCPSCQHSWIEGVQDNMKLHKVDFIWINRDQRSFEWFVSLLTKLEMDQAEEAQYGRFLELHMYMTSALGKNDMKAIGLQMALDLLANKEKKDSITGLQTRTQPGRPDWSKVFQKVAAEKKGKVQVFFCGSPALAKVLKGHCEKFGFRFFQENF

Take `CC(C)NC(=O)[C@@H]1c2ccccc2C(=O)N(Cc2cc(C(F)(F)F)cc(C(F)(F)F)c2)[C@H]1c1ccc(CO)cc1`: the z-score in assay [1] is -0.464 (inactive); in assay [3], 1.54 (inactive); in [4], 0.349 (inactive); in [5], -0.113 (inactive); in assay [6] it was 0.057 (inactive); in [7], -0.167. The z-score in [8] is 0.513 (inactive); in [9], 0.349 (inactive); in assay [10], -0.284. The same molecule returned a composite z-score in assay [2] of 0.358.
With `C[C@]12C(=O)N(CCCCCO)[C@@H]3C(=O)N(c4ccc(Cl)cc4)CC=CC31O[C@@H]1/C=C\CCCOC(=O)C12` (stereo not given in full), the z-score was -1.14 (inactive) in [1]; -0.198 (inactive) in [3]; -0.307 (inactive) in [4]; -1.04 (inactive) in assay [5]; -0.183 (inactive) in assay [6]; -0.58 in assay [7]. Moreover, the z-score was 0.754 (inactive) in assay [8], 0.055 (inactive) in assay [9] and 1.45 in assay [10]. Besides, in assay [2], the composite z-score was -0.0054.
Consider `O=C1O[C@@H](c2ccccc2)[C@@H](c2ccccc2)N2[C@@H](c3ccc(O)cc3)[C@]3(C(=O)Nc4ccc(C#CC5(O)CCCCCC5)cc43)[C@@H](C(=O)N3CCN(c4ncccn4)CC3)[C@H]12`, for which the z-score is 1.36 (inactive) in assay [1]; 0.0075 (inactive) in [3]; -0.443 (inactive) in assay [4]; -5.11 (inactive) in assay [5]; -0.195 (inactive) in assay [6]; -0.181 in [7]. For the same molecule, the values for the z-score in [8], in assay [9] and in assay [10] were 1.07 (inactive), 0.74 (inactive) and 0.443, respectively. Further, the composite z-score in [2] turned out to be 0.214.
As to `C[N+](C)(C)CCCCNC(=O)[C@H]1C[C@H]2C(=O)NCC(=O)N2[C@H]1c1ccc(O)cc1`, the z-score in assay [1] was 0.77 (inactive); in assay [3], 0.367 (inactive); in assay [4], 0.0681 (inactive); in assay [5] it was -0.393 (inactive); in assay [6] it was 0.0564 (inactive); in [7], -0.0248. For the same molecule, the z-score in assay [8] was -1.51 (inactive); in assay [9], -0.769 (inactive); in assay [10], 0.226. The same molecule registered a composite z-score in [2] of 0.242.
Consider `CN(C)C(=O)[C@@]1(CCS(=O)(=O)c2ccccc2)N=C(c2ccc(OCCCO)cc2)O[C@H]1c1ccccc1CN=[N+]=[N-]`, for which the z-score in assay [1] was 1.1 (inactive); in [3] it was 24 (active); in assay [4] it was 4.2 (inactive); in assay [5], 0.344 (inactive); in assay [6], -0.48 (inactive); in assay [7], 1.12. The z-score in [8] is -1.49 (inactive); in [9] it was 0.083 (inactive); in assay [10] it was -0.558. In [2], this molecule registered a composite z-score of 0.375.
For `COCCCNC(=O)[C@@]1(Cc2ccccc2N=[N+]=[N-])N=C(c2ccc(OCCCO)cc2)O[C@H]1c1ccccc1CN=[N+]=[N-]`, the z-score in assay [1] is 0.871 (inactive); in assay [3], 24.8 (active); in [4], 8.62 (active); in assay [5], 2.41 (inactive); in assay [6], 0.74 (inactive); in [7], 2.17. The figures for the z-score in assay [8], in assay [9] and in [10] were -2.73 (inactive), 0.7 (inactive) and -1.16, respectively. Moreover, the composite z-score in assay [2] came to 0.152.
As to `COC(=O)[C@@]1(Cc2ccc(OC)cc2)[C@H]2c3cc(C(=O)N4CCCC4)n(Cc4ccc(C)o4)c3C[C@H]2CN1C(=O)c1ccccc1`, the z-score in [1] was -1.5 (inactive); in [3], 1.63 (inactive); in assay [4], -0.605 (inactive); in assay [5] it was 1.07 (inactive); in assay [6], 0.0276 (inactive); in assay [7] it was -1.8. The z-score in assay [8] was -4.49 (inactive); in assay [9], -2.62 (inactive); in assay [10] it was -0.354. The composite z-score in [2] is 1.34.
As to `COCCOC(=O)N1C(=O)[C@@]2(c3cc(C#CCCO)ccc31)[C@H](C(=O)N1CCc3cc(OC)c(OC)cc3C1)[C@H]1C(=O)O[C@H](c3ccccc3)[C@H](c3ccccc3)N1[C@@H]2c1ccc(OCCO)cc1`, the z-score is 1.42 (inactive) in assay [1]; 4.67 (inactive) in assay [3]; 1.02 (inactive) in assay [4]; 0.138 (inactive) in assay [5]; -0.0492 (inactive) in assay [6]; 1.26 in assay [7]. Besides, the z-score is 1.35 (inactive) in [8], 1.07 (inactive) in assay [9] and 1.44 in [10]. In [2], this molecule registered a composite z-score of 0.113.
For `C/C=C/[C@@H](CCn1cc([C@H](O)c2ccccc2)nn1)[Si](C)(C)c1ccc(OC)cc1`, the z-score in assay [1] is 0.703 (inactive); in assay [3], 5.3 (inactive); in assay [4], 1.06 (inactive); in assay [5], 2.04 (inactive); in [6], 0.473 (inactive); in assay [7], 0.201. The z-score is 0.257 (inactive) in [8], -0.182 (inactive) in assay [9] and -2.21 in assay [10]. This molecule also displayed a composite z-score in [2] of 0.121.
As to `COC(=O)[C@@]1(Cc2ccc(F)cc2)[C@@H]2[C@@H](CC(=O)[C@H]2CC(=O)C(=O)N2CCCC2)CN1C(=O)c1ccccc1`, the z-score in assay [1] is -1.75 (inactive); in assay [3] it was 1.76 (inactive); in [4], 0.367 (inactive); in assay [5] it was 0.747 (inactive); in assay [6], 0.935 (inactive); in assay [7], -0.502. Also, the z-score is 0.67 (inactive) in assay [8], 0.478 (inactive) in assay [9] and 1.28 in assay [10]. The composite z-score in [2] was determined as 1.33.
Regarding `COc1cc2c(cc1OC)CN(C(=O)[C@@H]1[C@H]3C(=O)O[C@H](c4ccccc4)[C@H](c4ccccc4)N3[C@H](c3ccc(OCCO)cc3)[C@@]13C(=O)Nc1ccc(C#CCCO)cc13)CC2`, the z-score in assay [1] was 2.02 (inactive); in assay [3], 2.85 (inactive); in [4] it was 0.0851 (inactive); in assay [5], 0.464 (inactive); in [6] it was -1.1 (inactive); in [7] it was 1.71. Further, the z-score was -0.303 (inactive) in assay [8], -0.458 (inactive) in assay [9] and -4.23 in [10]. The composite z-score in assay [2] worked out at 0.273.
Regarding `C=CCNC(=O)[C@H]1[C@@H]2C(=O)O[C@@H](c3ccccc3)[C@@H](c3ccccc3)N2[C@@H](c2ccc(OCCO)cc2)[C@]12C(=O)N(C(=O)OCCOC)c1ccc(C#CC3=CCCCC3)cc12`, the z-score in [1] is 1.1 (inactive); in assay [3], 2.13 (inactive); in [4] it was 1.76 (inactive); in assay [5], 0.178 (inactive); in assay [6] it was 0.948 (inactive); in assay [7], 0.632. In addition, the z-score in [8] is 1.99 (inactive); in [9] it was 0.421 (inactive); in assay [10], 2.48. Besides, the composite z-score in assay [2] was found to be 0.213.

(Values after PubChem BioAssay.)
